# Rab9 prom act: qHTS Assay for Rab9 Promoter Activators. Huh7 Rab9 promoter-luciferase reporter, luminescence, 24 h. Potency, µM (top dose mostly 9.22 µM), for inactives: top-dose activation, negative = inhibition, hits mostly activators. 2.8% of 320,000 active; also: % of control where 0% means no effect; nearly all actives have a fitted effect of over 60% in size
#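 Huh7 reporter line, Rab9 promoter upstream of luciferase. Compound exposure 24 h at 37 °C in reduced-serum medium with 10% FBS. Read-out: luminescence.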
# NPC1 promoter act: qHTS Assay for NPC1 Promoter Activators; 2.4% of 320,000 active; Huh7 NPC1 promoter luciferase reporter, 24 h; Potency, µM (highest dose often 9.22 µM), for inactives: top-dose activation, most hits filed as activators; AID 485313, 2010; also: % of control where 0% means no effect; nearly all actives have a fitted effect of over 60% in size
#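 Readout is luciferase luminescence, reflecting NPC1 promoter activation in stably transfected Huh7 cells after 24 h compound exposure at 37 °C in reduced-serum medium with 10% FBS.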
# ELG1 genotoxic: qHTS screen for small molecules that induce genotoxicity in human embryonic kidney (HEK293T) cells expressing luciferase-tagged ELG1; HEK293T ELG1-luciferase reporter, luminescence, 16 h; Potency, µM (series often up to 46 µM), inactives show at the highest dose activity change, positive = activation, usual class: activators; 1.3% of 330,000 active; also: % of control where 0% means no effect; nearly all actives have a fitted effect of over 60% in size
#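 Reporter readout depends on ELG1 protein level, which increases with genetic stress. After 16 hr compound exposure at 37 °C, luciferase activity was quantified using ONE-Glo.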
# SMN2 splice enh: qHTS Assay for Enhancers of SMN2 Splice Variant Expression. HEK293 SMN2-luciferase splicing reporter, luminescence, 30-36 h. Potency, µM (highest dose often 46.1 µM), without a hit: top-dose activity change, positive = activation, most hits filed as activators. 2.8% of 210,000 active; also: % of control where 0% means no effect; nearly all actives have a fitted effect of over 55% in size
#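 HEK293 cells carry an SMN2 […]–luciferase reporter in which exon 7 inclusion puts luciferase in frame. Cells were plated 10-12 h before compound addition, then incubated 30-36 h at 37C. ONE-Glo luminescence was read; sodium butyrate at 4.5 mM final served as control.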
# FLuc counter: qHTS profiling assay for firefly luciferase inhibitor/activator using purifed enzyme and Km concentrations of substrates (counterscreen for miR-21 project). 6.9% of 360,000 active. Luciferin 4-monooxygenase (Photinus pyralis), P08659. Potency, µM (highest dose often 57.5 µM), inactives show top-dose activity change, negative = inhibition, usual class: inhibitors. purified FLuc, Km substrates, luminescence inhibition;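 also: plate controls were vehicle for no effect and reference inhibitor for full effect; nearly all actives have a fitted effect of over 55% in size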
# Target sequence (P08659 whole entry, looked up): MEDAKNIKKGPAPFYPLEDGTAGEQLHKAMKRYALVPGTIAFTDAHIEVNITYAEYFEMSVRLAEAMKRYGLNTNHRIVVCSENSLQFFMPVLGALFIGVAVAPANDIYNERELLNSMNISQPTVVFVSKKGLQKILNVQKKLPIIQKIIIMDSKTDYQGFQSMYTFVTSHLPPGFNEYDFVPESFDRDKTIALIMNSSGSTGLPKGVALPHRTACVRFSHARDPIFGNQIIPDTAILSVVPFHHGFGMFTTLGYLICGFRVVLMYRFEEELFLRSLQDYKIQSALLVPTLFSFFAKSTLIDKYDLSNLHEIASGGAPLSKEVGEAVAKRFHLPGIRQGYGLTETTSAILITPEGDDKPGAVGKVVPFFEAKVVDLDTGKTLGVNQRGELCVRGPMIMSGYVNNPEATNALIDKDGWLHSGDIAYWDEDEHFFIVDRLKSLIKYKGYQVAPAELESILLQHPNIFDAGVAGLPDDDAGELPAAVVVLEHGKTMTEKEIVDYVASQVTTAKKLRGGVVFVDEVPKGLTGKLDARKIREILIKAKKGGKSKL
#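 Purified P. pyralis luciferase (10nM final) with 10uM D-luciferin and 10uM ATP (Km levels) in 50mM Tris acetate pH 7.5, 10mM Mg acetate, 0.01% Tween-20, 0.05% BSA; qHTS 6-point titration, ~60 µM downward; luminescence read.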
# * marks the source's active call; other numbers are inactive results; ? = inconclusive; . = no result given; [ ] = remark or other dose. In the library only some 7.5% were active in any assay of this set; here they are far more common. Calls follow the shape of the dose curve; as a rule, active = well fitted curve in the direction sought with a large enough effect; inconclusive = small, poorly fitted or top-dose-only effect, or another doubt; inactive = no such curve, though single readings can be large; an effect the other way counts as inactive or inconclusive. Potency is read from the fitted curve at half-maximal effect.
SMILES,Rab9 prom act,NPC1 promoter act,ELG1 genotoxic,SMN2 splice enh,FLuc counter
O=C(O)c1ccc(-c2ccc(/C=C3\NC(=O)N(Cc4ccc(Cl)cc4)C3=O)o2)cc1,0.1%,-6.4%,-2.8%,.,2.2%
CCn1nc(C)c(CNC(=O)c2cc(COc3ccccc3SC)on2)c1C,-0.9%,0.1%,-7.1%,.,-16.2%
Clc1ccsc1-c1csc(-c2cccnc2)n1,?,16.5%,?,13.3%,10.7µM*
O=C(NCCOCCOCCNC(=O)c1ccccc1)c1ccccc1,-3.9%,-5.6%,-1.6%,-30.8%,0.8%
Cc1nn(C)cc1/C=C/C(=O)c1ccc(O)cc1,?,?,20.6µM*,-9.8%[1.84 µM],13.5µM*
COc1cc2[nH]c(C(=O)NCC3CCCO3)cc2c(OC)c1OC (configuration not stated),-0.7%,-4.2%,6.7%,.,5.4%
NNC(=O)c1cc(-c2ccc(O)cc2)nc2ccc(Br)cc12,-2.9%,1.8%,6.9%,.,?
O=C(Nc1noc2ccccc12)c1ccc(F)cc1,.,.,.,?,2.13µM*
Cc1nc(-c2cccc(C(F)(F)F)c2)sc1C(=O)O,14.8%,18.4%,?,?,?
Cc1ccc(C(=O)Nc2ncc(C)s2)o1,3.98µM*,3.16µM*,?,12.6µM*,10.7µM*
CC(C)(C)c1ccc(OCC(=O)N/N=C/c2ccsc2)cc1,-2.3%,0.2%,-0.5%,.,10.7µM*
O=C(Nc1ccccc1)c1cccc(C(F)(F)F)c1,13.5%,1.9%,8.5%,-9.5%,?
COc1ccc(C(=O)NCCSc2ccccn2)cc1,0.398µM*,0.708µM*,1.03µM*,2.82µM*,2.13µM*
COc1cccc(Nc2nc(-c3ccccc3)nc3ccccc23)c1,-0.5%[1.84 µM],-4.7%,-8.7%,.,-14.4%
COc1ccc(-c2coc3cc(O)cc(O)c3c2=O)cc1OC,23.8%,21.5%,?,.,?
O=C(/C=C/c1ccc(OCc2cccc(Cl)c2)cc1)N1CCOCC1,4.5%,1.3%,-0.6%,-24.0%,?
O=C(c1cc(-c2ccc(O)cc2)on1)N1CCN(c2ccc(F)cc2)CC1,-0.6%,-0.1%,-3.0%,.,?
Cc1ccc(NC(=O)ON=C2CCCC2)cc1,3.55µM*,?,20.6µM*,?,8.49µM*
O=C(Nc1sc2c(c1C(=O)O)CCCC2)c1cccs1,2.5%,17.5%,-8.4%,?,16.9µM*
Cc1ccc(O)c(N=Nc2ccccc2)n1,20.6µM*,18.4µM*,.,?,.
Cc1nn(CC(=O)OCC(=O)Nc2c(C(C)C)cccc2C(C)C)c(C)c1[N+](=O)[O-],0.4%,-1.3%,1.7%,-0.7%,0.1%
O=C(/C=C/c1ccccc1)OCc1cnc(Cl)s1,-2.3%,-4.5%,2.3%,-1.3%,?
CCOc1cc(/C=C2\C(=O)ON=C2c2ccccc2)cc(Br)c1O,-7.5%,-11.7%,?,.,9.53µM*
CCOc1ccc(NC(=O)N2CCC(n3c(C)nc4cccnc43)CC2)cc1,.,.,.,.,-1.9%
COc1ccc(C(=O)NCCc2cn3ccccc3n2)cc1,1.4%,10.5%,4.6%,.,-16.8%
SMILES,Rab9 prom act,NPC1 promoter act,ELG1 genotoxic,SMN2 splice enh,FLuc counter
O=C(NCc1ccco1)c1cccnc1-c1nc2ccccc2s1,2.3%,-3.2%,-17.1%,?,4.5%
Cn1c(-c2ccc(Br)o2)nc2ccccc21,1.41µM*,1.41µM*,?,12.6µM*,2.39µM*
Cc1cc(C)nc(Nc2n[nH]c(-c3ccc(N)cc3)n2)n1,3.55µM*,1.58µM*,7.31µM*,?,9.53µM*
O=C(CC(Nc1ccc(F)cc1)C(=O)O)c1ccccc1 (configuration not stated),1.26µM*,1.12µM*,1.03µM*,12.6µM*,1.07µM*
COc1ccc(/C=C2/C(=O)N(c3ccccc3)N=C2C)cc1Br,-4.5%,-6.6%,16.2%,.,13.5µM*
COc1ccc(C)cc1NC(=O)C(C)N1CCOCC1 (configuration not stated),-0.1%,-3.2%,0.7%,.,2.9%
COc1ccccc1/C=C/C=N/NC(=O)c1ccccn1,1.12µM*,2µM*,-8.7%,11.2µM*,8.49µM*

# Screening data (PubChem)
